The results in this text go back to PubChem BioAssay (NCATS).

Molecules are shown by their SMILES. Inconclusive results are not listed. Activity calls are given as the source filed them. Calls follow the shape of the dose curve; as a rule, active = well fitted inhibition curve with a large enough effect in the repeat runs; inconclusive = weak or mixed curves; inactive = no such curve, though single readings can be large or run the other way.
Potency is read from the fitted curve at half-maximal effect.

Chain of Cytochrome P450 2C9 (Homo sapiens) (P11712 whole entry, looked up): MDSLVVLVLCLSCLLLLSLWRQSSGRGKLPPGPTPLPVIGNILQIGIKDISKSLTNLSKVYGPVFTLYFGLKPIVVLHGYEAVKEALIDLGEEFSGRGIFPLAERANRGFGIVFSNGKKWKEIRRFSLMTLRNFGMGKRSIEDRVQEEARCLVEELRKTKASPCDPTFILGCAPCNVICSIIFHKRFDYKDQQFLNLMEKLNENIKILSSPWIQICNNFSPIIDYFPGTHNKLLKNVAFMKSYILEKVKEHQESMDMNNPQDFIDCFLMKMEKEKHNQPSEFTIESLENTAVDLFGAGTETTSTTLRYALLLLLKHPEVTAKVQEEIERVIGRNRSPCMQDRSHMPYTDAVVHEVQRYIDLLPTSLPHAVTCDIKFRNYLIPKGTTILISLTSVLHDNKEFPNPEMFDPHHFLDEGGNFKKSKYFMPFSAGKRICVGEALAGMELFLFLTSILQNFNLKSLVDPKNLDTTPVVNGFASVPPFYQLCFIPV

The assay concerns the target Cytochrome P450 2C9 (Homo sapiens) (UniProt P11712). The assay can be described thus: Cytochrome P450 family 2 subfamily C member 9 (CYP2C9) small molecule antagonists: luciferase biochemical (cell-free) qHTS assay (AID 1645842). Also: nearly all actives have a fitted effect of over 55% in size. As to conditions: P450-Glo CYP2C9 enzyme assay, luciferin luminescence; series mostly up to 57.4 µM. In a few lines: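 Luminescence, after 20 min with luciferin detection reagent, reflected CYP2C9 turnover during a 1 h NADPH-driven reaction at 37C. Enzyme-substrate mix contained 0.4% bovine serum albumin and was preincubated with compound 10 min at room temperature.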
Background: Quantitative high-throughput screening tests each substance at several concentrations.
As to `C[C@@H]1C[C@H](C)CN(CCC(=O)Nc2ccc(Br)cc2)C1`, the Potency result was “inactive”. Turning to `COc1cc(N2CCOCC2)ccc1NC(=O)c1csc(-c2cccnc2)n1`, the Potency entry is “inactive”. Take `COc1cc(-c2nc(N[C@H](CO)Cc3ccccc3)ccc2C(=O)NCCOc2ccccc2)cc(OC)c1OC`: the Potency was 1.51 µM (active).

With `O=C(C(Cc1cccc(C(F)(F)F)c1)NS(=O)(=O)c1cc(F)c2c(c1)CCNC2)N1CCCC1` (centres undefined), the Potency is 12 µM (active). With `N#Cc1ccc(COc2ccc(-c3cccc4nc(NC(=O)C5CC5)nn34)cc2)cn1`, the Potency was 10.7 µM (active). As for `CC[C@H](C(=O)Nc1ccccc1N1CCCC1)c1ccccc1`, the figure is 7.56 µM (active); as for `O=C(Nc1ccccc1)N1CCN(c2nc(-c3ccccc3)ns2)CC1`, 5.35 µM (active). As for `CCCC(CCC)C(N)=O`, the entry is “inactive”; as for `CN(C)S(=O)(=O)c1ccc(NC(=S)N2CCC(C(O)(c3ccccc3)c3ccccc3)CC2)cc1`, 2.68 µM (active); as for `CCC(=O)Oc1ccc2c(c1)CC[C@@H]1[C@@H]2CC[C@]2(C)[C@@H](OC(=O)CC)CC[C@@H]12`, 15.1 µM (active). In the case of `O=C(Nc1ccccc1)N1CCC(Cc2cnc3ccccc3c2)CC1`, the Potency is 12 µM (active).

Turning to `CC1=C(C(=O)Nc2cc(Cl)ccc2Cl)C(c2ccco2)C2=C(CCCC2=O)N1` (centres undefined), the Potency was 1.07 µM (active). As for `CC(C)(O)c1ccc2c(c1)ncn2-c1cccc(-c2ccccc2C#N)c1`, the figure is 2.13 µM (active); as for `COc1ccccc1OCCN1CC(COc2cccc3[nH]c4ccccc4c23)OCC1=O` (centres undefined), 0.849 µM (active); as for `CC(C)c1cccc(C(C)C)c1NC(=O)Nc1ccc(Sc2ccc([N+](=O)[O-])cc2)cc1`, “inactive”. As for `COCCN(C(=O)c1cc(OC)c(OC)c(OC)c1)c1nc(-c2ccccc2)cs1`, the figure is 4.77 µM (active).

With `NC(N)=NC(=O)c1cnn(-c2cccc3ncccc23)c1C1CC1`, the Potency result is “inactive”. `CCCCC(=O)O`: the Potency entry is “inactive”. Take `O=C(NCC(=O)N1CCCC1)Nc1ccc2cnccc2c1`: the Potency result is “inactive”.

As to `O=C(COc1ccc(C(=O)c2ccccc2)cc1)NC1CCN(Cc2ccccc2)CC1`, the Potency was 4.77 µM (active). As to `O=C(OCCO)c1ccccc1O`, the Potency entry is “inactive”. In the case of `COc1ccc2cc(-c3cc(-c4cc(Cl)cc(Cl)c4)nn3C(C)c3ccc(C(=O)NCCC(=O)O)cc3)ccc2c1` (centres undefined) it was 10.7 µM (active); in that of `Cc1cn2c(n1)Cc1ccc(Cl)cc1C(c1ccc(N)cc1)=N2`, 12 µM (active). As for `COC(=O)c1sccc1S(=O)(=O)Nc1ccc(Nc2ccccc2)cc1OC`, the Potency is 2.39 µM (active). As for `CC1(S(=O)(=O)O)CC(=O)c2ccccc2C1=O` (centres undefined), the figure is 16.9 µM (active); as for `CCNC1(C(N)=O)CCN(c2ncnc3c2nc(-c2ccccc2Cl)n3-c2ccc(Cl)cc2)CC1`, 2.13 µM (active). As for `Cc1ccnc(NC(=O)C(C)c2cccc(C(=O)c3ccccc3)c2)c1` (centres undefined), the figure is 10.7 µM (active); as for `CCOc1ccc(-n2c(C(C)N(Cc3cccnc3)C(=O)Cc3ccc(F)c(C(F)(F)F)c3)nc3ncccc3c2=O)cc1` (centres undefined), 4.77 µM (active). Regarding `O=C(Nc1ccn(Cc2ccc(O)cc2C(F)(F)F)n1)c1c(F)cccc1F`, the Potency is 6.01 µM (active). In the case of `CCC(C)c1ccc(NC(=O)Cn2cnc3c2c(=O)n(C)c(=O)n3C)cc1` (centres undefined) it was 12 µM (active); in that of `OC1CCC(Nc2nc(-c3ccccc3)nc3[nH]ccc23)CC1` (centres undefined), 2.68 µM (active); in that of `Fc1ccc(N2CCN(CCC3OCCc4ccccc43)CC2)cc1` (centres undefined), “inactive”. On to `COc1ccc(S(=O)(=O)N2CCC[C@H]2C(=O)Nc2cc(C)cc(C)c2)cc1`, for which the Potency was 0.674 µM (active).

With `CN(C)c1ccnc2sc3c(=O)n(N4CCCCCC4)cnc3c12`, the Potency was 7.56 µM (active). As for `NS(=O)(=O)c1ccc(N2N=C(c3ccccc3)CC2c2ccccc2)cc1` (centres undefined), the figure is 10.7 µM (active); as for `C=CC(=O)N1CCCC(n2nc(-c3ccc(Oc4ccccc4)cc3)c3c(N)ncnc32)C1` (centres undefined), 3.79 µM (active). In the case of `CCOC(=O)CCNc1cc(N2CCc3ccccc3CC2)nc(-c2cccnc2)n1` it was 8.49 µM (active). In the case of `O=C(Nc1ccc(Cl)cc1)Nc1cccc(-c2cccc(N3CCCC3)n2)c1`, the Potency is 9.52 µM (active).

Regarding `O=[N+]([O-])c1ccc(Oc2ccc(N=C=S)cc2)cc1`, the Potency was 16.9 µM (active).
